PubChem BioAssay (Tox21)
Several values for one entry are separate records, joined by “and”; a condition that tells them apart may be missing. Equal entries are not always repeated. Inconclusive results are not listed. Where a structure was tested more than once in an assay, its records may differ in their call. Activity calls are given as the source filed them. Unless noted, calls follow the shape of the dose curve; as a rule, active = well fitted curve in the direction sought with a large enough effect in the repeat runs; inconclusive = weak or mixed curves; inactive = no such curve, though single readings can be large; an effect the other way counts as inactive or inconclusive.

How the values were obtained:
[1] = qHTS assay to identify small molecule agonists of the estrogen receptor alpha (ER-alpha) signaling pathway in the presence of an antagonist - cell viability counter screen (AID 1259386);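 also: cells exposed to compounds for 22 h at 37 °C before the viability read; nearly all actives have a fitted effect of over 30% in size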; also: potency is read from the fitted curve at half-maximal effect
Outline: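 Using estrogen-depleted VM7Luc4E2 cells, the 15-concentration compound series was applied together with 10.0nM ICI-182,780 and incubated 22hr at 37C/5% CO2. Cell viability was then scored by CellTiter-Fluor.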

[2] = biological target: Progesterone receptor (Homo sapiens) (UniProt P06401); test: qHTS assay to identify small molecule antagonists of the progesterone receptor (PR) signaling pathway (AID 1346795; active = well fitted inhibition curve with a large enough effect in the signal ratio in the repeat runs, not every such curve was filed as active; the % refers to the signal ratio)
Outline: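 Antagonist mode: compounds tested against 1 nM (final) promegestone stimulation in HEK293T cells expressing PR-UAS-bla reporter, 16 hr at 37C, 5% CO2; beta-lactamase activity detected via B/G FRET substrate after 2 hr at room temperature.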

[3] = qHTS assay to identify small molecule antagonists of the TGF-beta/Smad signaling pathway - cell viability counter screen (AID 1346824); also: nearly all actives have a fitted effect of over 50% in size
Outline: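 Cytotoxicity counter-screen run in the same wells as the beta-lactamase Smad reporter read: CellTiter-Glo luminescence after 30 min at room temperature. HEK 293T SBE-bla cells had 5 hr compound exposure at 37 C with TGF-beta1 (0.25 ng/mL stock).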

[4] = qHTS assay to identify small molecule agonists of the TGF-beta/Smad signaling pathway - cell viability counter screen (AID 1346829); also: top concentration of the series differs between compounds; nearly all actives have a fitted effect of over 45% in size
Outline: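 SBE-bla HEK 293T cells plated overnight, compound exposure 5 hr at 37 C. Viability read in the same wells by CellTiter-Glo luminescence after 30 min at room temperature, following the beta-lactamase read.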

[5] = biological target: Thyrotropin-releasing hormone receptor (Homo sapiens) (UniProt P34981); test: qHTS assay to identify small molecule antagonists of the thyrotropin-releasing hormone receptor (TRHR) signaling pathway (AID 1346877; active = well fitted inhibition curve with a large enough effect in the repeat runs, not every such curve was filed as active; also: series mostly up to about 51 µM)
Outline: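 Calcium signal in dye-loaded TRHR/HEK293 cells; compounds added 5 min before TRH (1 nM final); fluorescence monitored 3 min at 1 s steps.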

[6] = biological target: Thyrotropin-releasing hormone receptor (Homo sapiens) (UniProt P34981); test: qHTS assay to identify small molecule agonists of the thyrotropin-releasing hormone receptor (TRHR) signaling pathway (AID 1346891; calls by dose curve;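 also: HEK293 cells expressing TRHR with calcium dye readout; series mostly up to about 58 µM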)
Outline: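 Cells: TRHR-Hek293, seeded and incubated 18 h. Dye loading: 2 h at 37 °C. Compound added from DMSO stock by pin tool. Read-out: kinetic calcium fluorescence over 3 min.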

[7] = Human pregnane X receptor (PXR) small molecule agonists, qHTS cell viability counter screen (AID 1346977); also: nearly all actives have a fitted effect of over 50% in size; also: potency is read from the fitted curve at half-maximal effect
Outline: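 Cytotoxicity counter screen run in the same wells as the PXR luciferase assay, using PXR-Luc HepG2 cells in charcoal-stripped serum medium. Viability: CellTiter-Fluor fluorescence after 24hr compound treatment.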

[8] = Caspase-3/7 induction in HepG2 cells by small molecules, qHTS assay (AID 1346978); also: nearly all actives have a fitted effect of over 15% in size; also: potency is read from the fitted curve at half-maximal effect
Outline: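 Caspase-3/7 induction was measured by Caspase-Glo 3/7 luminescence (30 min, room temperature) after a 17 hr compound exposure of wild-type HepG2 cells seeded at 2,000 per well and pre-incubated 5 hr.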

[9] = Caspase-3/7 induction in CHO-K1 cells by small molecules, qHTS cell viability counter screen (AID 1346979); also: nearly all actives have a fitted effect of over 35% in size; also: potency is read from the fitted curve at half-maximal effect
Outline: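 Cytotoxicity counter screen run in parallel with the caspase-3/7 assay: CHO-K1 cells, 16hr compound treatment at 37C, then CellTiter-Fluor for 1hr before fluorescence reading.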

[10] = Caspase-3/7 induction in HepG2 cells by small molecules, qHTS cell viability counter screen (AID 1346981); also: nearly all actives have a fitted effect of over 30% in size; also: potency is read from the fitted curve at half-maximal effect
Outline: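 After a 5-hr attachment period at 37 C and 5% CO2, wild-type HepG2 cells received compounds in DMSO. Sixteen hours later CellTiter-Fluor was dispensed and the fluorescent signal quantified after a further hour.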

[11] = biological target: Nuclear receptor subfamily 1 group I member 2 (Homo sapiens) (UniProt O75469); test: Human pregnane X receptor (PXR) small molecule agonists, qHTS assay (AID 1346982); also: nearly all actives have a fitted effect of over 35% in size; also: potency is read from the fitted curve at half-maximal effect
Outline: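 Tox21 qHTS; PXR-Luc HepG2; compounds pinned from DMSO; 24 hr, 37 C; ONE-Glo luciferase detection, 30 min room temperature.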

[12] = biological target: Nuclear receptor subfamily 1 group I member 2 (Rattus norvegicus) (UniProt Q9R1A7); test: Rat pregnane X receptor (rPXR) activation by small molecules, qHTS assay (AID 1346983); settings: rPXR luciferase reporter cells, One-Glo luminescence, 24 h; stronger effect = higher value; also: nearly all actives have a fitted effect of over 20% in size
Outline: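 Luminescent readout (One-Glo luciferase, 30 min room temperature) followed 24 hr compound treatment at 37 C of rPXR cells plated 2,000 per well and preincubated 5hr; qHTS format with compounds delivered in DMSO.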

[13] = biological target: Nuclear receptor subfamily 1 group I member 2 (Homo sapiens) (UniProt O75469); test: Human pregnane X receptor (PXR) activation by small molecules, qHTS assay (AID 1346985); also: nearly all actives have a fitted effect of over 40% in size; also: potency is read from the fitted curve at half-maximal effect
Outline: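 DPX-2 cells (HepG2 co-transfected with a PXR response element and a CYP3A4-promoter luciferase construct) were seeded at 2,000 per well, rested 5 hr at 37C, then exposed to DMSO-dissolved compounds for 24 hr. Activation was read as luciferase luminescence.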

[14] = biological target: Progesterone receptor (Homo sapiens) (UniProt P06401); test: qHTS assay to identify small molecule agonists of the progesterone receptor (PR) signaling pathway (AID 1346784; calls by dose curve; also: nearly all actives have a fitted effect of over 30% in size; also: potency is read from the fitted curve at half-maximal effect)
Outline: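 Cells (PR-UAS-bla HEK 293T, GripTite) were plated in assay medium containing 2% charcoal-stripped FBS and incubated 6 hr. Test compounds in DMSO were added for 16 hr at 37C. FRET substrate was then loaded for 2 hr at room temperature before fluorescence reading.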

[15] = qHTS assay to identify small molecule antagonists of the progesterone receptor (PR) signaling pathway - cell viability counter screen (AID 1346798); also: nearly all actives have a fitted effect of over 50% in size; also: potency is read from the fitted curve at half-maximal effect
Outline: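 Counter screen for cytotoxicity: viability of PR-UAS-bla HEK293T cells was measured with CellTiter-Glo luminescence following 16 hr compound exposure in the presence of R5020.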

[16] = qHTS assay to identify small molecule agonists of the progesterone receptor (PR) signaling pathway - cell viability counter screen (AID 1346799; calls by dose curve; also: nearly all actives have a fitted effect of over 45% in size; also: potency is read from the fitted curve at half-maximal effect)
Outline: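 Cells (PR-UAS-bla HEK293T) are plated at 3,000/well in 2% charcoal-stripped FBS medium, rested 6 hr, dosed and incubated 16 hr at 37C. CellTiter-Glo is then added and luminescence measured after 30 min at room temperature.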

[17] = qHTS assay to identify small molecule agonists of the TGF-beta/Smad signaling pathway (AID 1346859; active = well fitted activation curve with a large enough effect in the signal ratio in the repeat runs, not every such curve was filed as active; the % refers to the signal ratio; also: series mostly up to about 77 µM)
Outline: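 Reporter line: HEK 293T with stably integrated SBE-controlled beta-lactamase. Compound exposure lasts 5 hr at 37 C and 5% CO2; substrate loading follows for 2 hr at room temperature, with emission read at 460 and 530 nm.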

[18] = Caspase-3/7 induction in CHO-K1 cells by small molecules, qHTS assay (AID 1346980); also: nearly all actives have a fitted effect of over 15% in size
Outline: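 Luminescent Caspase-Glo 3/7 read (30min, room temperature) quantified apoptosis induction. Cells were wild-type CHO-K1, treated with compound for 17hr at 37 C and 5% CO2.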

[19] = biological target: Cytochrome P450 2D6 (Homo sapiens) (UniProt P10635); test: Cytochrome P450 Family 2 Subfamily D Member 6 (CYP2D6) small molecule antagonists: luciferase reporter qHTS assay (AID 1671196); also: nearly all actives have a fitted effect of over 50% in size; also: potency is read from the fitted curve at half-maximal effect
Outline: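 Room-temperature luminescent CYP2D6 activity assay: compound preincubated 10 min with enzyme–substrate mix, NADPH-initiated reaction 1 h, detection reagent 20 min before reading.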

[20] = biological target: Nuclear receptor subfamily 1 group I member 2 (Homo sapiens) (UniProt O75469); test: CYP3A4 induction through human pregnane X receptor (PXR) by small molecules, qHTS assay (AID 1346984); also: nearly all actives have a fitted effect of over 40% in size
Outline: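 Cells (DPX-2; HepG2 with PXR element plus CYP3A4-promoter luciferase) settled 5hr, then were treated 24hr at 37C. A 3hr, 3uM-final Luciferin-IPA step preceded luminescence measurement with One-Glo.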
% is scaled to controls: 0 for no effect and ±100 for the full control effect.

Chain of Cytochrome P450 2D6 (Homo sapiens) (P10635 whole entry, looked up): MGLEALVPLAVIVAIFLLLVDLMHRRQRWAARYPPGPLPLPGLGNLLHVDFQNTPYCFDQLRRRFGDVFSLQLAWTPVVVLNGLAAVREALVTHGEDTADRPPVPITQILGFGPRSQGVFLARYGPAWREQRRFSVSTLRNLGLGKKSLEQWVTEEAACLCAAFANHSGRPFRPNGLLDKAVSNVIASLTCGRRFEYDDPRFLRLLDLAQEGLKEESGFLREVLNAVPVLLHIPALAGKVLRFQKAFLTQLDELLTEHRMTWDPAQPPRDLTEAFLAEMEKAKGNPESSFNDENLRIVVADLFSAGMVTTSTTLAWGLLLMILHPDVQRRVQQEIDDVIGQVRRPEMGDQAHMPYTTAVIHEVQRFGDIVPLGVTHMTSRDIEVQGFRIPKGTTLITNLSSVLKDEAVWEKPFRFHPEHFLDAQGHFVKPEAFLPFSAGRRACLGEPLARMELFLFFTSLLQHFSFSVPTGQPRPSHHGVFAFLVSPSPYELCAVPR
Chain of Thyrotropin-releasing hormone receptor (Homo sapiens) (P34981 whole entry, looked up): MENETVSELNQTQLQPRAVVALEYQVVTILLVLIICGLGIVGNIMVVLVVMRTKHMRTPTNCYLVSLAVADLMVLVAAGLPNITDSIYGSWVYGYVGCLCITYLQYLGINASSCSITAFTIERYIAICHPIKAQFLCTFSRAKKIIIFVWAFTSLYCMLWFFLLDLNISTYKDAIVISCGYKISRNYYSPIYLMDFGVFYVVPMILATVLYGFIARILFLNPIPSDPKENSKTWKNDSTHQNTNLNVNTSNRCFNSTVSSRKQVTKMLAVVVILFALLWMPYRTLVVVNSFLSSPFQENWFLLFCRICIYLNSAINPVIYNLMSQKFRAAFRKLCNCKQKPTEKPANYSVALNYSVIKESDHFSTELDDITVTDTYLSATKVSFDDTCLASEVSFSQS
Chain of Progesterone receptor (Homo sapiens) (P06401 whole entry, looked up): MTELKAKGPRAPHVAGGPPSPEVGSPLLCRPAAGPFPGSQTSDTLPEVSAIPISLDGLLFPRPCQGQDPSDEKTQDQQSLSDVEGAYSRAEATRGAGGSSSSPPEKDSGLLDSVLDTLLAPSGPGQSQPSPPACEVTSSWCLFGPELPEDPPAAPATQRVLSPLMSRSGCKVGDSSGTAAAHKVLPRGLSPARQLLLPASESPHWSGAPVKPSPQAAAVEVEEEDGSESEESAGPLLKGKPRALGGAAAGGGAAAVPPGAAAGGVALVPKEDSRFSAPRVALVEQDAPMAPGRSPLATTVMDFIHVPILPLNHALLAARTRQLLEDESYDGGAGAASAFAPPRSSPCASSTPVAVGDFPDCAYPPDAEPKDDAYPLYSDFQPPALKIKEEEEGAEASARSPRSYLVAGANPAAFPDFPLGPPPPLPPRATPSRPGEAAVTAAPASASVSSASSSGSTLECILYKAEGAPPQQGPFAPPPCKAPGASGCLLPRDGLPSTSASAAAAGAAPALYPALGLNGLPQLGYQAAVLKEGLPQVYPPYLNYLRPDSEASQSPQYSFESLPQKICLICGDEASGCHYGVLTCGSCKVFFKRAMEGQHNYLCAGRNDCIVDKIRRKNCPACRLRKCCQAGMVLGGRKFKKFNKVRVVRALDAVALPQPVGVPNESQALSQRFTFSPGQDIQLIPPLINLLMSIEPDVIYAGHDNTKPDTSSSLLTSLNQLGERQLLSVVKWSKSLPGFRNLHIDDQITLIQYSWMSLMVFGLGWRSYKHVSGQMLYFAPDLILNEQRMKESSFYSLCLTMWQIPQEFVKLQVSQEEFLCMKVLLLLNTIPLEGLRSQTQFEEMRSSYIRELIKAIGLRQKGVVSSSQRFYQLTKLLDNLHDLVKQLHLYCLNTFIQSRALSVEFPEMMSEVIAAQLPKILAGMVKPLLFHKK
Chain of Nuclear receptor subfamily 1 group I member 2 (Homo sapiens) (O75469 whole entry, looked up): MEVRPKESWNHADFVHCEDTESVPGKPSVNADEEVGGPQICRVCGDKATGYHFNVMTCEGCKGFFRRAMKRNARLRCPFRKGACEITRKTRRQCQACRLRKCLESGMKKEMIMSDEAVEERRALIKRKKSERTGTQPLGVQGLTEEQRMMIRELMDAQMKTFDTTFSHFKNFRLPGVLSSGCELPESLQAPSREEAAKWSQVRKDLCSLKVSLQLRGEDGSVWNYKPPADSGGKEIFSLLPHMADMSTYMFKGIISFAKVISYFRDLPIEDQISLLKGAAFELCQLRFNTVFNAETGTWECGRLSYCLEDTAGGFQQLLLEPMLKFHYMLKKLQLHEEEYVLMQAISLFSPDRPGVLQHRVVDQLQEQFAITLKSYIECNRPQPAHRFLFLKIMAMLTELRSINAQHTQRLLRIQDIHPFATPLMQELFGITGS
Chain of Nuclear receptor subfamily 1 group I member 2 (Rattus norvegicus) (Q9R1A7 whole entry, looked up): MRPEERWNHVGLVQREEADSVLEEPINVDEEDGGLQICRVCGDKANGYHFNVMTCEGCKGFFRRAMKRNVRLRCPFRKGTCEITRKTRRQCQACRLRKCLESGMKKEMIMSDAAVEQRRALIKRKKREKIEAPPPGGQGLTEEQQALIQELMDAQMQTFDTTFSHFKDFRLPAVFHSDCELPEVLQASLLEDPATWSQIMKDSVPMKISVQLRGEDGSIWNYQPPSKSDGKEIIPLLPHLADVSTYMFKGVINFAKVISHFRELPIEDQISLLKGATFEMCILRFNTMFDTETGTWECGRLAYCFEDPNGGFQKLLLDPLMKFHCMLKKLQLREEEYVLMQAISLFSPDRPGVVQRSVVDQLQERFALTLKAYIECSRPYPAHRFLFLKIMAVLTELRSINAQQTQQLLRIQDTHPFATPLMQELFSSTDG

CC(C(O)c1ccc(O)cc1)N1CCC(Cc2ccccc2)CC1 (configuration not stated)
inactive: Potency [1] | Potency [2] | Potency [3] | Potency [4] | Potency [5] | Potency [6] | Potency [7] | Potency [8] | Potency [9] | Potency [10] | Potency [11] | max activation [12] -2.92% | Potency [13]

C1COC(NC(C2CC2)C2CC2)=N1
active: Potency [19] 15.5 µM
inactive: Potency [14] | Potency [2] | Potency [15] | Potency [16] | Potency [3] | Potency [4] | outcome [17] | Potency [5] | Potency [6] | Potency [7] | Potency [8] | Potency [9] | Potency [18] | Potency [10] | Potency [11]

CCCCCCCCCCCC[N+](C)(C)C
active: Potency [1] 54.5 µM | Potency [9] 68.4 µM | Potency [11] 24.3 µM and 61.1 µM | Potency [19] 3.55 µM and 3.56 µM and 2.24 µM
inactive: Potency [14] | Potency [3] | Potency [4] | Potency [5] | Potency [6] | Potency [8] | Potency [18] | Potency [10]

COC(c1ccccc1)(c1ccccc1)[C@H](Oc1nc(C)cc(C)n1)C(=O)O
inactive: Potency [1] | Potency [14] | Potency [16] | Potency [3] | Potency [4] | outcome [17] | Potency [7] | Potency [8] | Potency [9] | Potency [18] | Potency [10] | Potency [11] | max activation [12] -2.41% | Potency [20] | Potency [19]
active: Potency [13] 10 µM

Nc1cc(Cl)c(-c2cc(Cl)c(N)cc2Cl)cc1Cl
active: Potency [15] 38.5 µM and 43.3 µM | Potency [16] 30.6 µM and 21.7 µM | Potency [7] 50.1 µM and 68.6 µM | Potency [9] 30.6 µM and 54.5 µM | Potency [11] 24.3 µM and 19.3 µM
inactive: Potency [1] | outcome [17] | Potency [5] | Potency [6]

Nc1nc2ccccc2[nH]1
inactive: Potency [1] | Potency [2] | Potency [15] | Potency [16] | Potency [3] | Potency [4] | outcome [17] | Potency [5] | Potency [6] | Potency [7] | Potency [9] | Potency [10] | Potency [11]
active: Potency [19] 62.5 µM

CCOC(=O)C(C)C(C)=O (configuration not stated)
inactive: Potency [14] | Potency [2] | Potency [15] | Potency [16] | Potency [3] | Potency [4] | outcome [17] | Potency [5] | Potency [6] | Potency [7] | Potency [8] | Potency [9] | Potency [10] | Potency [11] | Potency [19]

O=C1Nc2ccccc2C1(c1ccc(O)cc1)c1ccc(O)cc1
inactive: Potency [14] | Potency [3] | Potency [4] | outcome [17] | Potency [7] | Potency [8] | Potency [18] | Potency [10]
active: Potency [1] 1.37 µM and 944 nM
61.1 µM (active) and inactive: Potency [11]

C=C(C)C(=O)O
inactive: Potency [1] | Potency [15] | Potency [16] | Potency [3] | Potency [4] | outcome [17] | Potency [5] | Potency [6] | Potency [7] | Potency [8] | Potency [9] | Potency [18] | Potency [10] | Potency [11] | Potency [19]

OCC(CO)N[C@H]1C[C@](O)(CO)[C@@H](O)[C@H](O)[C@H]1O
inactive: Potency [14] | Potency [2] | Potency [15] | Potency [16] | Potency [3] | Potency [4] | outcome [17] | Potency [5] | Potency [6] | Potency [7] | Potency [9] | Potency [10] | Potency [11] | max activation [12] -3.54% | Potency [20] | Potency [13] | Potency [19]

O=C(Nc1ccccc1SSc1ccccc1NC(=O)c1ccccc1)c1ccccc1
inactive: Potency [1] | Potency [14] | Potency [3] | Potency [4] | Potency [5] | Potency [6] | Potency [7] | Potency [18] | Potency [19]
active: Potency [9] 24.5 µM and 27.3 µM | Potency [11] 48.8 µM and 30.6 µM

CNCCC(Oc1ccc(C(F)(F)F)cc1)c1ccccc1 (configuration not stated)
active: Potency [15] 60.3 µM and 29.8 µM | Potency [16] 30.2 µM and 13.3 µM | Potency [7] 24 µM and 26.6 µM | Potency [8] 26.9 µM | Potency [9] 67.7 µM and 29.8 µM | Potency [10] 60.3 µM
inactive: Potency [1] | Potency [3] | Potency [4] | outcome [17] | Potency [5] | Potency [6]

[Cl][In]([Cl])[Cl]
inactive: Potency [1] | Potency [3] | Potency [4] | Potency [5] | Potency [6] | Potency [7] | Potency [8] | Potency [9] | Potency [10] | Potency [11] | max activation [12] -5.91% | Potency [20] | Potency [13] | Potency [19]
inactive and 27.3 µM (active): Potency [14]

CCCCC(CC)COC(=O)CC(C(=O)OCC(CC)CCCC)S(=O)(=O)O (configuration not stated)
inactive and 17.8 µM (active): Potency [19]
inactive: Potency [1] | Potency [14] | Potency [4] | Potency [5] | Potency [6]
active: Potency [16] 29.5 µM | Potency [7] 70.8 µM and 61.1 µM | Potency [9] 52.4 µM | Potency [11] 5.88 µM and 3.06 µM

CC[C@]1(O)C[C@@H]2CN(CCc3c([nH]c4ccccc34)[C@@](C(=O)OC)(c3cc4c(cc3OC)N(C)[C@H]3[C@@](O)(C(=O)OC)[C@H](OC(C)=O)[C@]5(CC)C=CCN6CC[C@]43[C@@H]65)C2)C1
active: Potency [1] 10.6 µM | Potency [7] 15 µM and 26.6 µM | Potency [9] 1.33 µM and 119 nM | Potency [10] 29.8 µM
inactive: Potency [14] | Potency [3] | Potency [4] | outcome [17] | Potency [5] | Potency [6] | Potency [8] | Potency [18]
